Rab9 prom act = activates the Rab9 promoter | Huh7 Rab9 promoter-luciferase reporter, luminescence, 24 h | Potency, µM (highest dose often 9.22 µM), without a hit: at the top dose activation, negative = inhibition, hits mostly activators | actives 2.8% (n = 320,000) | AID 485297; also: % of control where 0% means no effect; nearly all actives have a fitted effect of over 60% in size
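Cells were plated at 1500 per well in reduced-serum medium with 10% FBS and left 2 h. Compound in DMSO was then added for 24 h at 37 °C. Reporter signal was read by luminescence after 10 min with luciferase detection reagent.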
SMN2 splice up = SMN2 splice variant enhancement | HEK293 SMN2-luciferase splicing reporter, luminescence, 30-36 h | Potency, µM (titrated, usually from 46.1 µM), for the others: at the highest dose activity change, positive = activation, most hits filed as activators | actives 2.8% (n = 210,000) | AID 1458; also: % of control where 0% means no effect; nearly all actives have a fitted effect of over 55% in size
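HEK293 cells carry an SMN2 minigene-luciferase reporter in which exon 7 inclusion puts luciferase in frame. Cells were seeded at 2000 cells/well, attached for 10-12 hours, then exposed to compounds for 30-36 hours at 37C before ONE-Glo luminescence.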
FLuc modulator = inhibits or activates purified firefly luciferase, miR-21 counter-screen | purified FLuc, Km substrates, luminescence inhibition | Potency, µM (titrated, usually from 57.5 µM), without a hit: top-dose activity change, negative = inhibition, hits mostly inhibitors | actives 6.9% (n = 360,000) | AID 588342 | P08659;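 also: plate controls were vehicle for no effect and reference inhibitor for full effect; nearly all actives have a fitted effect of over 55% in size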
Target sequence (P08659 whole entry, looked up): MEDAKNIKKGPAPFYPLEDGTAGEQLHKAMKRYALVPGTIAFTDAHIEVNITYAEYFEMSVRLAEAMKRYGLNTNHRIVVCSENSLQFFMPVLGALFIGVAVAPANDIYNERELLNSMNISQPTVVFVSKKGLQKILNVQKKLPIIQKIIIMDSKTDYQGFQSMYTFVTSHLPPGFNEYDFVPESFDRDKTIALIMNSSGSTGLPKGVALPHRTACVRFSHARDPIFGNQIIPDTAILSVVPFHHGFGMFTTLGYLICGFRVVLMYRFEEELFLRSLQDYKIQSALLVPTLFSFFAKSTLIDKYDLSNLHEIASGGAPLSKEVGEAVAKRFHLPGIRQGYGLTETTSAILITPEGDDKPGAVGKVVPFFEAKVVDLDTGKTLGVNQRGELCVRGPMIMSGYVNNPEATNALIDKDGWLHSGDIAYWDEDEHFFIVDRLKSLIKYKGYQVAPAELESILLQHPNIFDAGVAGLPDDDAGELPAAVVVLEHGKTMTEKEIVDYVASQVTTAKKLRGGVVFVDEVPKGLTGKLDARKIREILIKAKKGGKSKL
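Biochemical qHTS of compounds, final roughly 60 µM downward over six points, against 10 nM purified firefly luciferase using Km concentrations of substrates (10 uM D-luciferin, 10 uM ATP) in Tris acetate pH 7.5 buffer; luminescence output.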
ELG1 genotox = inducers of genotoxicity in HEK293T ELG1-luciferase cells | HEK293T ELG1-luciferase reporter, luminescence, 16 h | Potency, µM (doses to about 46 µM), for the others: at the highest dose activity change, positive = activation, usual class: activators | actives 1.3% (n = 330,000) | AID 504466; also: % of control where 0% means no effect; nearly all actives have a fitted effect of over 60% in size
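ELG1-luciferase HEK293T cells, 2,000/well; compound pinned in; 16 hr, 37 °C, 5% CO2; ONE-Glo, 30 min RT; luminescence on CCD imager.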
NPC1 prom act = activators of NPC1 promoter; Huh7 NPC1 promoter luciferase reporter, 24 h; Potency, µM (top dose mostly 9.22 µM), inactives show at the top dose activation, hits mostly activators; actives 2.4% (n = 320,000); also: % of control where 0% means no effect; nearly all actives have a fitted effect of over 60% in size
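Huh7 cells stably carrying NPC1 promoter–luciferase, plated in Opti-MEM with 10% FBS for 2 h, were exposed to compound in DMSO for 24 h at 37 °C; luciferase reagent was added for 10 min and luminescence read.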
Starred values were filed as active, the others as inactive; ? = inconclusive; . = no result given; [ ] = remark or other dose. Sampled rows, rich in hits. Any-hit rate of the full collection: about 7.5%. Calls follow the shape of the dose curve; as a rule, active = well fitted curve in the direction sought with a large enough effect; inconclusive = small, poorly fitted or top-dose-only effect, or another doubt; inactive = no such curve, though single readings can be large; an effect the other way counts as inactive or inconclusive. Potency is read from the fitted curve at half-maximal effect.

SMILES	Rab9 prom act	SMN2 splice up	FLuc modulator	ELG1 genotox	NPC1 prom act
CCn1ccc(C(=O)Nc2ccccc2SC)n1	4.5µM*	14µM*	?	?	?
CCc1cccc(CC)c1NC(=O)CSc1nnc(C2CC2)n1C	-8%	.	-3%	-3%	-3%
CCC(=O)Nc1cccc(-c2cc3ccccc3oc2=O)c1	?	-37%	12µM*	?	?
Cc1ccc(NC(=O)c2ccc3c(c2)OCCO3)cc1	0.1µM*	0.71µM*	0.54µM*	?	0.32µM*
Cc1cc(NC(=O)COc2nnc(-c3ccccc3)c3ccccc23)no1	-2%	9%	5%	11%	-4%
COc1cc(OC)c(NC(=O)N2CCC(CN3CCOCC3)CC2)cc1Cl	.	.	2%	.	.
CC(=O)c1ccc(NC(=O)C2(c3ccccc3)CCOCC2)cc1	?	16%	13µM*	?	3.2µM*
Cc1ccccc1NC(=O)c1ccc2c(c1)OCCO2	?	?	1%[2.3 µM]	?	?
Cc1cccc(OCC(=O)NCC2CCCO2)c1C (configuration not stated)	-11%	-16%	3%	1%	-3%
Cc1ccc(NS(=O)(=O)c2ccc3[nH]c4c(c3c2)CCCCCC4)cc1Cl	.	.	-15%	.	.
CC1(c2ccccc2)NC(=S)N2C1NC(=S)N2c1ccccc1 (configuration not stated)	-1%	12%	-11%	5%	0%
CC(C)c1ccc(OCc2ccc(C(=O)O)o2)cc1	?	.	0.43µM*	?	?
COc1ccc(Nc2cc(C(=O)NCCCN3CCN(C)CC3)c3ccccc3n2)cc1OC	-3%	-11%	?	-3%	1%
CCOC(=O)c1c(NC2=NS(=O)(=O)c3ccccc32)sc2c1CCCCC2	?	.	0%	1%	1.4µM*
CCc1nnc(NC(=O)c2ncc(Cl)c(Cl)c2Cl)s1	8%	.	6%	-1%	20%
CCOC(=O)c1sc(=NC(=O)c2ccccc2)n(C)c1C	19%	8.9µM*	2.1µM*	?	-1%
CCC(C)NC(=O)c1cc2cc3ccc(OC)cc3nc2s1 (configuration not stated)	0.35µM*	13µM*	3µM*	?	0.56µM*
C/C(=N/NC(=O)c1ccc(Br)o1)c1cccc(NC(=O)c2ccc(F)cc2)c1	3%	.	11µM*	-9%	-3%
COc1cccc(/C=C/C(=O)c2ccc(NS(=O)(=O)c3ccc(C)cc3)cc2)c1	-13%	-48%	13µM*	0%	-5%
O=C(Nc1cccc(O)c1)c1ccc(NC(=O)C2CCCO2)cc1 (configuration not stated)	22%	.	?	?	?
CC(=O)Nc1ccc(Nc2cc(-c3ccccc3)nc3ncnn23)cc1	-9%	.	-4%	2%	-2%
OCCOCCNc1ncnc2c1cnn2-c1ccccc1	?	-18%	?	-3%	2.2µM*
Cc1ccc(NC(=S)NC(=O)c2cccs2)cc1F	.	.	.	15%	.
Cc1ccc(-n2c(CSc3nc(C)cc(C)n3)nnc2SCC(=O)Nc2nccs2)cc1	-4%	.	-2%	-1%	-2%
O=C(N/N=C/c1ccc(Cl)cc1)c1n[nH]c2c1CCCC2	18%	.	?	8.2µM*	?
SMILES	Rab9 prom act	SMN2 splice up	FLuc modulator	ELG1 genotox	NPC1 prom act
Cc1cc(=O)[nH]c2cc(Cl)ccc12	-4%	?	3%	9%	-4%
Cc1ccc(-n2ncc3c(NC4CCCCCC4)ncnc32)cc1	.	.	0.95µM*	.	.
CCOC(=O)c1cn2c(C)cccc2n1	4%	21%	1%	7%	-2%
COc1ccc(Oc2nccc(-c3ccccc3)c2C#N)cc1	?	8%	12µM*	10%	?
O=C(c1cc(Br)ccc1Cl)N1CCN(c2ccc(N3CCOCC3)nn2)CC1	1%	.	-1%	4%	-1%
CCc1ccccc1NC(=O)C1=C(C)C(=O)OC12CCCCCC2	.	.	-4%	.	.
Cc1ccc(OCC(=O)NNC(=O)c2ccco2)c(C)c1	2%	.	12µM*	11%	12%
Cc1ccn2c(=O)nc(SCC(=O)c3ccc(Cl)cc3)nc2c1	2%	.	-14%	?	0%
CCOC(=O)Cc1csc(NC(=O)c2ccc(OC)c(OC)c2)n1	5%	-20%	?	-10%	4%
O=C(Nc1ccc2c(c1)OCO2)C1CCN(C(=O)c2ccc(Cl)cc2)CC1	-12%	.	-5%	0%	-4%
CC(=O)c1ccc(Nc2ccc(-c3ccccc3F)nn2)cc1	0.5µM*	7.1µM*	4.8µM*	?	0.71µM*
CCOc1ccc(C(=O)Nc2cc(C)on2)cc1	1.4µM*	8.9µM*	3.4µM*	?	1.1µM*
Cc1ccc(-c2nc3cccnc3s2)cc1NS(=O)(=O)c1ccc2c(c1)CCCC2	-1%	20%	-18%	1%	-4%
C/C(O)=C/c1nc2ccccc2[nH]c1=O	-3%	-12%	1%	3%	-4%
S=C1SCN(CC2CC2)CN1CC1CC1	0%	.	-2%	-8%	-1%
C(/C=C\c1ccccc1)=Nc1ccc2c(c1)Cc1ccccc1-2	.	0%[9.22 µM]	.	.	.
CCOC(=O)NC(=O)c1cn(Nc2ncc(C(F)(F)F)cc2Cl)c(=O)[nH]c1=O	-1%	.	-2%	3%	2%
CC1(C)CC(=O)C/C(=N/Nc2nc3ccccc3s2)C1	-1%	-3%	?	17%	-1%
C=C(C)C(=O)N1CC2(CC(c3cccc(NC(=O)/C=C\C=C/C)c3)=NO2)C[C@H]1C(N)=O (some centres not stated)	14%	.	17µM*	1%	12%
COc1cc(/C=N/NC(=S)NCc2ccco2)cc(OC)c1OC	-3%	35µM*	0%	32%	-1%
N#Cc1ccccc1OCC(=O)NC(=O)NCc1ccco1	?	.	19µM*	?	?
CCN1CCN(c2ccc(NC(=O)c3ccc(Br)o3)cc2)CC1	?	.	17µM*	16µM*	?
N/C(=N/OCC(=O)Nc1cccc2ccccc12)c1nonc1N	1%	-11%	-6%	-2%	3%
COC(=O)c1ccc(NC(=O)c2ccc(C)cc2)o1	24%	4%	19µM*	2%	15%
N#CC1(NC(=O)COc2ccccc2[N+](=O)[O-])CCCCC1	11%	.	-1%	8%	6%
